Several values for one entry are separate records, joined by “and”; a condition that tells them apart may be missing. Equal entries are not always repeated. Where a structure was tested more than once in an assay, its records may differ in their call. Activity calls are given as the source filed them. Rule for the calls: active = hit-call score of the fitted dose curve at least 0.9, where 1 is the maximum; inactive = score below 0.9.
Key:
[1] = CEETOX_H295R_DOC: CeeTox H295R High-throughput Steroidogenesis Assay for DOC (AID 2283439); conditions: actives raise or lower the signal
Summary of the method: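 Readout: 11-deoxycorticosterone in culture medium by reverse-phase C18 HPLC with ESI+ tandem MS after MTBE extraction. Cells: H295R, forskolin-primed (10 uM, 48 h), chemical-treated 48 h; DMSO 0.1% final. Activity fitted bidirectionally versus DMSO.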

[2] = CEETOX_H295R_ESTRADIOL: CeeTox H295R High-throughput Steroidogenesis Assay for Estradiol (AID 2283440); conditions: actives raise or lower the signal;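 note: estradiol secreted into medium quantified by LC-MS/MS after dansyl derivatisation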
Summary of the method: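 H295R, 48 h forskolin (10 uM) prestim → 48 h compound, 0.1% DMSO final. Estradiol in medium: MTBE extraction, dansyl chloride derivatization, LC-MS/MS. Fit bidirectional vs DMSO baseline; MTT viability in same wells.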

[3] = CEETOX_H295R_ESTRONE: CeeTox H295R High-throughput Steroidogenesis Assay for Estrone (AID 2283441); conditions: actives raise or lower the signal;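 note: estrone secreted into medium measured by LC-MS/MS after dansyl derivatization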
Summary of the method: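 H295R cells prestimulated 48 h with 10 uM forskolin, then exposed 48 h to chemicals in 0.1% DMSO final; estrone in medium extracted with MTBE, dansyl-derivatized, quantified by HPLC-MS/MS; bidirectional fitting versus DMSO, viability by MTT.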

[4] = read-out: Tumor necrosis factor receptor superfamily member 6 (Homo sapiens) (UniProt P25445); assay: LTEA_HepaRG_FAS: Life Technologies and Expression Analysis (LTEA) Assay for Fas cell surface death receptor (FAS) using HepaRG (AID 2283447); conditions: mRNA level, 48 h; actives raise or lower the signal
Summary of the method: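 FAS transcript level was measured by TaqMan qRT-PCR against three housekeeping genes after 48 h chemical exposure. Cells were HepaRG, 0.5% DMSO vehicle, with a top concentration of 100 uM and half-log dilutions over eight points, in duplicate.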

[5] = read-out: Cyclin D2 (CCND2), CCND2 (gene 894); assay: LTEA_HepaRG_CCND2: Life Technologies and Expression Analysis (LTEA) Assay for Cyclin D2 (CCND2) using HepaRG (AID 2283449); conditions: mRNA level, 48 h; actives raise or lower the signal
Summary of the method: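 Read-out is CCND2 mRNA level measured by qRT-PCR in human HepaRG liver cells and normalised to three housekeeping genes. Chemicals were applied for 48 h at up to 100 uM, with gain or loss fitted relative to 0.5% DMSO.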

[6] = read-out: Cyclin Dependent Kinase Inhibitor 1A (CDKN1A), CDKN1A (gene 1026); assay: LTEA_HepaRG_CDKN1A: Life Technologies and Expression Analysis (LTEA) Assay for Cyclin Dependent Kinase Inhibitor 1A (CDKN1A) using HepaRG (AID 2283450); conditions: mRNA level, 48 h; actives raise or lower the signal
Summary of the method: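 HepaRG, 48 h dosing, 8-pt half-log series from 100 uM top, 0.5% DMSO vehicle, duplicates. Readout: TaqMan qRT-PCR of CDKN1A transcript, housekeeping-normalized (ACTB, GAPDH, POLR2A). Up/down curve fit relative to DMSO.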

[7] = read-out: Cyclin D1 (CCND1), CCND1 (gene 595); assay: LTEA_HepaRG_CCND1: Life Technologies and Expression Analysis (LTEA) Assay for Cyclin D1 (CCND1) using HepaRG (AID 2283451); conditions: mRNA level, 48 h; actives raise or lower the signal;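 for AC50: differentiated human HepaRG liver cells in serum-free induction medium; TaqMan qRT-PCR transcript level normalised to ACTB GAPDH and POLR2A housekeeping genes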
Summary of the method: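 qRT-PCR (Fluidigm 96.96 array) read-out of transcript level, housekeeping-normalized (ACTB/GAPDH/POLR2A). HepaRG cells, 48 h chemical exposure, 8-point half-log series from 100 uM, 0.5% DMSO vehicle; gain or loss relative to DMSO baseline.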

[8] = read-out: catalase (CAT), CAT (gene 847); assay: LTEA_HepaRG_CAT: Life Technologies and Expression Analysis (LTEA) Assay for catalase (CAT) using HepaRG (AID 2283452); conditions: mRNA level, 48 h; actives raise or lower the signal
Summary of the method: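 Expression of CAT was quantified by TaqMan qRT-PCR with ACTB/GAPDH/POLR2A normalization after 48 h chemical exposure of HepaRG. Eight-point half-log series, top 100 uM, in 0.5% DMSO; gain or loss fitted against vehicle.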

[9] = read-out: flavin-containing dimethylaniline monooxygenases 3 (FMO3), FMO3 (gene 2328); assay: LTEA_HepaRG_FMO3: Life Technologies and Expression Analysis (LTEA) Assay for flavin-containing dimethylaniline monooxygenases 3 (FMO3) using HepaRG (AID 2283453); conditions: mRNA level, 48 h; actives raise or lower the signal;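 for AC50: differentiated human HepaRG liver cells in serum-free induction medium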
Summary of the method: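 Differentiated HepaRG cells in serum-free induction medium, exposed 48 h in duplicate to 8 half-log concentrations up to 100 uM in 0.5% DMSO. FMO3 mRNA by qRT-PCR, normalized to ACTB, GAPDH, POLR2A; bidirectional fit vs DMSO.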

[10] = read-out: Cytochrome P450 (CYP1A1), CYP1A1 (gene 1543); assay: LTEA_HepaRG_CYP1A1: Life Technologies and Expression Analysis (LTEA) Assay for Cytochrome P450 (CYP1A1) using HepaRG (AID 2283454); conditions: mRNA level, 48 h; actives raise or lower the signal
Summary of the method: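 qRT-PCR read-out: CYP1A1 transcript normalized to three housekeeping genes, fitted bidirectionally against 0.5% DMSO vehicle baseline. Human HepaRG cells, 48 h chemical exposure, 8-point half-log series topping at 100 uM.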

[11] = read-out: CFLAR gene, CFLAR (gene 8837); assay: LTEA_HepaRG_CFLAR: Life Technologies and Expression Analysis (LTEA) Assay for CFLAR gene using HepaRG (AID 2283455); conditions: mRNA level, 48 h; actives raise or lower the signal
Summary of the method: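 HepaRG, 48 h exposure, 8-pt conc-response (100 uM top, half-log), 0.5% DMSO vehicle, duplicates. CFLAR expression by qRT-PCR; ACTB/GAPDH/POLR2A normalization; gain or loss fit vs DMSO baseline.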

[12] = read-out: Forkhead box O1 (FOXO1), FOXO1 (gene 2308); assay: LTEA_HepaRG_FOXO1: Life Technologies and Expression Analysis (LTEA) Assay for Forkhead box O1 (FOXO1) using HepaRG (AID 2283456); conditions: mRNA level, 48 h; actives raise or lower the signal
Summary of the method: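 Readout is FOXO1 transcript level by multiplexed qRT-PCR against three housekeeping genes, curve-fitted in both directions relative to 0.5% DMSO vehicle. Human HepaRG cultures received chemicals for 48 h, up to 100 uM in half-log steps.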

[13] = read-out: growth arrest and DNA damage 45 (GADD45A), GADD45A (gene 1647); assay: LTEA_HepaRG_GADD45A: Life Technologies and Expression Analysis (LTEA) Assay for growth arrest and DNA damage 45 (GADD45A) using HepaRG (AID 2283458); conditions: mRNA level, 48 h; actives raise or lower the signal
Summary of the method: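 Cells plated and cultured 48 h, switched to serum-free induction medium, then dosed for 48 h (100 uM top, half-log dilutions, 0.5% DMSO). RNA was isolated and transcript measured by Fluidigm qRT-PCR.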

[14] = read-out: Forkhead box O3 (FOXO3), FOXO3 (gene 2309); assay: LTEA_HepaRG_FOXO3: Life Technologies and Expression Analysis (LTEA) Assay for Forkhead box O3 (FOXO3) using HepaRG (AID 2283459); conditions: mRNA level, 48 h; actives raise or lower the signal
Summary of the method: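 HepaRG, 48 h post-dose; 8 conc., half-log from 100 uM, 0.5% DMSO, duplicates; serum-free induction medium. Readout: FOXO3 mRNA, TaqMan qRT-PCR, housekeeping-normalized. Bidirectional curve fit vs DMSO baseline.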

[15] = read-out: ABC Transporter (ABCB1), ABCB1 (gene 5243); assay: LTEA_HepaRG_ABCB1: Life Technologies and Expression Analysis (LTEA) Assay for ABC Transporter (ABCB1) using HepaRG (AID 2283460); conditions: mRNA level, 48 h; actives raise or lower the signal
Summary of the method: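 Expression of ABCB1 was quantified by qRT-PCR against three housekeeping genes after human HepaRG cultures received test chemicals for 48 hours. Concentrations spanned eight half-log steps topping at 100 uM in 0.5% DMSO; gain or loss of signal was fitted relative to vehicle.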

[16] = read-out: growth arrest and DNA damage 45 (GADD45B), GADD45B (gene 4616); assay: LTEA_HepaRG_GADD45B: Life Technologies and Expression Analysis (LTEA) Assay for growth arrest and DNA damage 45 (GADD45B) using HepaRG (AID 2283461); conditions: mRNA level, 48 h; actives raise or lower the signal
Summary of the method: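 qRT-PCR read-out (Fluidigm TaqMan, housekeeping-normalized) of mRNA change in human HepaRG cells after 48 h chemical exposure; 8-point curve, top 100 uM, half-log steps, 0.5% DMSO vehicle; gain or loss fitted relative to DMSO baseline.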

[17] = read-out: ABC Transporter (ABCC3), ABCC3 (gene 8714); assay: LTEA_HepaRG_ABCC3: Life Technologies and Expression Analysis (LTEA) Assay for ABC Transporter (ABCC3) using HepaRG (AID 2283462); conditions: mRNA level, 48 h; actives raise or lower the signal
Summary of the method: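 qRT-PCR read-out of ABCC3 transcript, normalized to three housekeeping genes (ACTB, GAPDH, POLR2A), after 48 h chemical exposure of human HepaRG cells. Eight half-log concentrations, highest 100 uM, in 0.5% DMSO; gain or loss fitted relative to DMSO baseline.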

[18] = read-out: ABC Transporter (ABCB11), ABCB11 (gene 8647); assay: LTEA_HepaRG_ABCB11: Life Technologies and Expression Analysis (LTEA) Assay for ABC Transporter (ABCB11) using HepaRG (AID 2283463); conditions: mRNA level, 48 h; actives raise or lower the signal
Summary of the method: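 ABCB11 transcript levels are read by Fluidigm TaqMan qRT-PCR after 48 h chemical treatment of human HepaRG cells. Concentrations span 100 uM downward in half-log steps with 0.5% DMSO; gain or loss is fitted against DMSO controls.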

[19] = CEETOX_H295R_TESTO: CeeTox H295R High-throughput Steroidogenesis Assay for Testosterone (TESTO) (AID 2283457); conditions: actives raise or lower the signal;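 note: cells exposed to chemicals for 48 h before medium collection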
Summary of the method: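 Readout: testosterone quantified by HPLC-MS/MS (C18, ESI positive) after MTBE liquid-liquid extraction of culture medium. Cells were H295R, 48 h chemical exposure per OECD 456 with modifications. Gain or loss of signal fitted relative to DMSO.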

[20] = read-out: Fatty acid synthase (Homo sapiens) (UniProt P49327); assay: LTEA_HepaRG_FASN: Life Technologies and Expression Analysis (LTEA) Assay for Fatty Acid Synthase (FASN) using HepaRG (AID 2283448); conditions: mRNA level, 48 h; actives raise or lower the signal;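 note: differentiated human HepaRG liver cells in serum-free induction medium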
Summary of the method: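 FASN expression changes, up or down relative to 0.5% DMSO, were measured by qRT-PCR in human HepaRG cells after 48 h treatment with chemicals at eight concentrations (half-log steps from 100 uM).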

Measured: AC50

Fatty acid synthase (Homo sapiens), sequence (P49327 whole entry, looked up): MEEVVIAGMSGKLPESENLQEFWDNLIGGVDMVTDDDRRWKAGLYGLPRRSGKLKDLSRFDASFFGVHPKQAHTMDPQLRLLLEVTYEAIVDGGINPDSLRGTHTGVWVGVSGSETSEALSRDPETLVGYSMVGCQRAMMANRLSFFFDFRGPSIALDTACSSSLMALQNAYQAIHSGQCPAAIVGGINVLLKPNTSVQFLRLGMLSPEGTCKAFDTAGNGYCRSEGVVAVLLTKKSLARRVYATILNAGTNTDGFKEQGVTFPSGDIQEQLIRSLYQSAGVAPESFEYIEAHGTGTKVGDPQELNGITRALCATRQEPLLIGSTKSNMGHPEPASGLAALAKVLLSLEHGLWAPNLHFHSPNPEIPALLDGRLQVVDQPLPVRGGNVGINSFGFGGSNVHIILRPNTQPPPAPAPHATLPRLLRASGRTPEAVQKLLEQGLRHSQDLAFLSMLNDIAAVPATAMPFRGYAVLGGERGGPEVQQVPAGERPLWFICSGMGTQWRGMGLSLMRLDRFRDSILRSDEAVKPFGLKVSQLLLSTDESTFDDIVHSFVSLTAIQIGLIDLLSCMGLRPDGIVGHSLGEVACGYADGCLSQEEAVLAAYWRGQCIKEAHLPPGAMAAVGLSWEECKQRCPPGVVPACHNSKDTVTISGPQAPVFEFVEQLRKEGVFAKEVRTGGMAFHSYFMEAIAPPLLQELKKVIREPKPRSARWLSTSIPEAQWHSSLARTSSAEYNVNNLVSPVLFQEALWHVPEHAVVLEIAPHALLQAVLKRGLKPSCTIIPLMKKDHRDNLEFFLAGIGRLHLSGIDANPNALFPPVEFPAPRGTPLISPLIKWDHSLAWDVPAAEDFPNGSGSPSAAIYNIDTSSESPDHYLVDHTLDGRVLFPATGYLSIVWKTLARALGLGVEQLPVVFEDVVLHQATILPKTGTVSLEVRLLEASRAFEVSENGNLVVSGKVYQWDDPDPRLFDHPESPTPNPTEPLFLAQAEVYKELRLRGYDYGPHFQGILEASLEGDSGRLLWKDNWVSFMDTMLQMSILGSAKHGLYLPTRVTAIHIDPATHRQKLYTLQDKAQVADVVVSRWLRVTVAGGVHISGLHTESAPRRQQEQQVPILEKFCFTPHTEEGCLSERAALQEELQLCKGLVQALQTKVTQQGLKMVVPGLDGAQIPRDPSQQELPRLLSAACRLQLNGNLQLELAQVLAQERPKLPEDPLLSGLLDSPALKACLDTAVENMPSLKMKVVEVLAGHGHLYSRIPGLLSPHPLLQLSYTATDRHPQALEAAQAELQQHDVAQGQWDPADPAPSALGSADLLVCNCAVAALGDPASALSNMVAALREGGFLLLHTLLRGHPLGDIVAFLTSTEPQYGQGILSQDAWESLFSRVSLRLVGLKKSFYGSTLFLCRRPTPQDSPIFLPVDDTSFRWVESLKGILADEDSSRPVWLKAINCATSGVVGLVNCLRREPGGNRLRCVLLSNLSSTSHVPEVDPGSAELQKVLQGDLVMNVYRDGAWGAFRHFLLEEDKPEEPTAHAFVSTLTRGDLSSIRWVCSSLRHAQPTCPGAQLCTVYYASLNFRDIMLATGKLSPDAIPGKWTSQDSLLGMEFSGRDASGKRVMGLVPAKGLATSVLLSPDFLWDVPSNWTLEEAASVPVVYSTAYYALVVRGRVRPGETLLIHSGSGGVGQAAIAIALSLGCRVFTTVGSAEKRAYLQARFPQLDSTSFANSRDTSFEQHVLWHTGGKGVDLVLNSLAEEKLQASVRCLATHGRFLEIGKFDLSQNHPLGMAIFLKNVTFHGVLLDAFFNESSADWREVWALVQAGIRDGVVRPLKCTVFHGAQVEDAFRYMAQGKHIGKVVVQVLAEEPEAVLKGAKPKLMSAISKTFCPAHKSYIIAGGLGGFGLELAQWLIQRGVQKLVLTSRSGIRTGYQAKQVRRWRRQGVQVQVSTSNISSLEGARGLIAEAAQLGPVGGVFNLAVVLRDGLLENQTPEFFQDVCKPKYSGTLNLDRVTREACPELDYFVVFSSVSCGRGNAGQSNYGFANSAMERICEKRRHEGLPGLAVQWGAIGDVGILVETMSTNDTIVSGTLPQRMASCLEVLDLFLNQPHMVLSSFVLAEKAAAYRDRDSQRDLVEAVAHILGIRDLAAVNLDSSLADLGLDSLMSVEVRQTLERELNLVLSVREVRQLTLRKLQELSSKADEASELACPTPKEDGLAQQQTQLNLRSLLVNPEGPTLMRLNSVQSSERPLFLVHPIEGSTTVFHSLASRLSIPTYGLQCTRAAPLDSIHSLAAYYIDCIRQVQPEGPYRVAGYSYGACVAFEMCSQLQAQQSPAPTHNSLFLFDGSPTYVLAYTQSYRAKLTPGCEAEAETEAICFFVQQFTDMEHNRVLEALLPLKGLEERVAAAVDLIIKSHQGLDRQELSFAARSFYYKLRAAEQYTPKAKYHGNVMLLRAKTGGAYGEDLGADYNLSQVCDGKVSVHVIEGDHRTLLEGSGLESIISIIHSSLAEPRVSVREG

CCOC(=O)c1ccc(O)cc1
active: [1] 37.7 µM
not listed: [19] | [20]
inactive: all other assays above

CC1(C)C(C=C(Cl)Cl)C1C(=O)OCc1cccc(Oc2ccccc2)c1 (stereo not given)
active: [10] 35.9 µM
not listed: [2] | [3] | [9] | [19] | [20]
inactive: all other assays above

CN(C)C(=O)Nc1ccc(Cl)c(Cl)c1
active: [7] 50 µM | [9] 50 µM | [10] 27 µM | [19] 28.1 µM | [14] 22.2 µM | [16] 66.5 µM
not listed: [2] | [3] | [18] | [20]
inactive: all other assays above

S=C(S)NCCNC(=S)S.[Mn+2].[S-]C([S-])=NCCN=C([S-])[S-].[Zn+2]
inactive: [1] | [4] | [5] | [6] | [7] | [12] | [13] | [14]
active: [4] 1.63 µM | [20] 1.14 µM and 714 nM and 1.11 µM | [6] 25 µM and 3.66 µM | [7] 0.187 µM | [8] 881 nM and 1.09 µM and 1.05 µM | [10] 116 nM and 122 nM | [11] 1.31 µM and 1.18 µM and 1.48 µM | [12] 4.79 µM and 9.06 µM | [13] 3.61 µM and 2.03 µM | [14] 1.62 µM and 1.21 µM | [15] 881 nM and 993 nM and 732 nM | [16] 3.12 µM and 2.14 µM and 4.41 µM | [17] 717 nM and 898 nM and 1.03 µM | [18] 695 nM and 718 nM and 693 nM

C[C@]12C[C@H](O)[C@H]3[C@@H](CCC4=CC(=O)CC[C@@]43C)[C@@H]1CC[C@@H]2C(=O)CO
active: [10] 50 µM | [15] 70 µM
not listed: [2] | [9] | [18] | [19] | [20]
inactive: all other assays above

C=CCOC(Cn1ccnc1)c1ccc(Cl)cc1Cl (stereo not given)
active: [4] 68.9 µM | [6] 28.6 µM | [7] 90.5 µM | [8] 33.5 µM | [10] 12.1 µM | [11] 79.2 µM | [12] 78.1 µM | [13] 59.1 µM | [16] 91.3 µM | [17] 35.5 µM
inactive: [1] | [5] | [14] | [15]

Source: PubChem BioAssay (EPA / NIEHS)
